This passage reports inhibition results from PubChem BioAssay AID743261 (The Scripps Research Institute Molecular Screening Center, 2014).

The whole screen tested about 3,300 compounds, of which about 35 (1%) were called active. Only a sample is shown. Values without a mark were called inactive. Cut-off read from the data, not from the text of the source: active = inhibition above about 11%; inactive = the rest.

Chain of 1-phosphatidylinositol 4,5-bisphosphate phosphodiesterase beta-3 (Homo sapiens) (Q01970 whole entry, looked up): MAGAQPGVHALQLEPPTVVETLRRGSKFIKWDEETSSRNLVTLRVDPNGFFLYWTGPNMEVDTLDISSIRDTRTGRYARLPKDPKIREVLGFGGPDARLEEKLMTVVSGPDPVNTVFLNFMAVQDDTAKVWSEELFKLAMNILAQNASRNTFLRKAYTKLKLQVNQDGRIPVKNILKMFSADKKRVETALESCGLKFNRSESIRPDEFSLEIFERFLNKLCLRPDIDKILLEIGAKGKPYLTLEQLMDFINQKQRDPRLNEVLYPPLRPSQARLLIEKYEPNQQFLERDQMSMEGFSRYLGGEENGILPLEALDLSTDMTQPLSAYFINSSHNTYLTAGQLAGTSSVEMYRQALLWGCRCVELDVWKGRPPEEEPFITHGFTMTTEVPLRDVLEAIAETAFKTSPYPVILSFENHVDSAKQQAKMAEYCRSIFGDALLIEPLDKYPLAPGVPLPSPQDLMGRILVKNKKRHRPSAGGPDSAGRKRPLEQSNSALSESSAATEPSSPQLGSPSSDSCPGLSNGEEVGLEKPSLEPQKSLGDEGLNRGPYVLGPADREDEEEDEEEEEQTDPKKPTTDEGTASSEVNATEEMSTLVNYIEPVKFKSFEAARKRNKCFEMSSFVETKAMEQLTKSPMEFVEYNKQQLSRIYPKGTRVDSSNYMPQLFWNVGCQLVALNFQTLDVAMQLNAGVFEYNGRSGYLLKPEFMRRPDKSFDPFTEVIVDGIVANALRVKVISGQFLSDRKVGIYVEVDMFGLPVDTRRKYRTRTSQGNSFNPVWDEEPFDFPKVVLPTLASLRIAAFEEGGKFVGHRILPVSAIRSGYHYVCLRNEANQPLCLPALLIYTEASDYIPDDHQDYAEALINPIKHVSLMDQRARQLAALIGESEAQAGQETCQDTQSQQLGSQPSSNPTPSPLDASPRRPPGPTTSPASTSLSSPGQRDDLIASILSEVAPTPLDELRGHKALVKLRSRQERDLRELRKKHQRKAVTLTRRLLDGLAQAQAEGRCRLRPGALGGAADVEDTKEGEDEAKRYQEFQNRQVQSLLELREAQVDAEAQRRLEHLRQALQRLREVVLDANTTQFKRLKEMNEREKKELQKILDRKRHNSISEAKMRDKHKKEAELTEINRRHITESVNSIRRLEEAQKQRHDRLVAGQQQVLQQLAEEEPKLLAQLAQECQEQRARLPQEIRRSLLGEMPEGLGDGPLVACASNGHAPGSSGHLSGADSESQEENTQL

This experiment has as its target 1-phosphatidylinositol 4,5-bisphosphate phosphodiesterase beta-3 (Homo sapiens) (UniProt Q01970). Put plainly: retest of human PLCB3 enzyme blockers – biochemical, fluorescence, purified enzyme, confirmation (AID 743261). Conditions: purified PLC-beta3, fluorogenic substrate fluorescence; at 12.3 µM; hits give high values.
Usually inhibition stands for the change of the read-out against control, counted positive when it falls. For `O=c1c([N+](=O)[O-])cc(C(F)(F)F)cn1Cc1cccc(Cl)c1`, the inhibition was 4.27%.
The value for `FC(F)(F)c1cnc(Oc2ccccc2-c2nnc(-c3ccc(Cl)cc3)o2)c(Cl)c1` was -7.7%; that for `COc1ccc(CCNC(=O)COC(=O)Cc2ccccc2F)cc1` was -2.27%.
The figure for `CC(C)CCSc1ncnc2c1oc1nc3c(cc12)COC(C)(C)C3` is -2.11%.
The value for `CCC[C@H]1CCCC/C=C\CCCC(=O)OCCN1C(=O)OC(C)(C)C` was 7.62%.
For `Cc1ccc(S(=O)(=O)N2CCCCC2)cc1NC(=O)CCNC(=O)c1ccccc1`, the inhibition was -5.41%.
The figure for `CN(C)S(=O)(=O)c1cccc(NC(=O)COC(=O)C2(c3ccccc3F)CCCC2)c1` is 0.6%.
The figure for `Cc1ccc(-c2cn(S(=O)(=O)c3cccc([N+](=O)[O-])c3)nc2N)cc1` is -2.7%; for `C=CC1=C(C(=O)O)N2C(=O)[C@@H](NC(=O)/C(=N\OCC(=O)O)c3csc(N)n3)[C@H]2SC1` it is 20.5% (active); for `O=S(=O)(Nc1ccc(Oc2ncccn2)c(Cl)c1)c1ccc(F)cc1` it is -3.4%.
The figure for `O=C(CSc1nnc(-c2ccncc2)n1C1CCCCC1)Nc1ccccc1` is -1.28%.
`Cc1ccc(C23CC4CC(CC(C(=O)NCC(=O)O)(C4)C2)C3)cc1`: the inhibition is 4.19%.
The value for `O=S(=O)(c1ccc(F)cc1)N1CCN(C(=S)NC2CCCC2)CC1` was -3.43%.
The figure for `Nc1nc(NCC(=O)O)nc(N2CCCCCC2)c1[N+](=O)[O-]` is 5.2%.
The figure for `C[C@]12c3[nH]c4ccc(Cl)cc4c3CCN1C(=O)[C@@H](CC(=O)NCCCn1ccnc1)C[C@@H]2C(=O)N1CCOCC1` is -2.45%; for `C=CCN(c1ccc(Cl)cc1)S(=O)(=O)c1cccc(C(=O)OCC(=O)N(C)C)c1` it is -16%.
On to `CCC1CCCCN1C(=O)CSc1nc(C)cc(C)n1` (stereo unspecified), for which the inhibition was -1.69%.
As to `C/C(CC(C)C)=N\Oc1nc(C)cc(C)n1`, the inhibition was -3.23%.
For the molecule `COC(=O)C[C@@H]1CC[C@@H]2[C@H](COc3ccc(NC(=O)c4cccc(F)c4)cc3C(=O)N2C)O1`, the inhibition was 2.78%.
The value for `O=C(NCc1cccnc1)c1cc(C2CCCCN2C(=O)CCc2ccccc2)on1` (stereo unspecified) was 1.6%; that for `CCOC(=O)Nc1ccc(NC(=O)OCC)cc1` was 4.88%.
The value for `CC(=O)C12CC(C)=C(C)CC1CC1C3CCC4=CC(=O)CCC4(C)C3CCC12C` (stereo unspecified) was -2.56%.
Consider `Cc1cccc(NC(=O)c2ccc3c(=O)n(CC4CCCO4)c(=S)[nH]c3c2)c1` (stereo unspecified), for which the inhibition is 1.92%.
The value for `CCOc1ccccc1NC(=O)CCN1CCN(S(=O)(=O)c2ccc(OC)cc2)CC1` was -0.62%; that for `Nc1nnc(SCC(=O)OCc2ccc(Cl)c(Cl)c2)s1` was -2.66%; that for `CCOC(=O)N1CCC(c2cc(=O)n(-c3ccccc3)[nH]2)CC1` was 2.09%.
The figure for `COc1ccc(-c2ccc(CN3C(CC(C)C)C(=O)N(Cc4cn(CC5CCCCC5)nn4)CCS3(=O)=O)cc2)cc1` (stereo unspecified) is -1.28%; for `CCOC(=O)[C@]12CCCC=C1N(CCCOC)C(=O)[C@@H]2CC(=O)N1CCOCC1` it is -1.19%; for `CC1CCN(S(=O)(=O)c2ccc(S(=O)(=O)NCc3ccco3)cc2)CC1` it is -1.58%.
The figure for `O=C(COc1ccc(Cl)cc1)N1CCN(c2cccc(C(F)(F)F)c2)CC1` is -5.48%; for `O=C(C1CCCO1)N1CCN(C(=S)Nc2cccc(Cl)c2)CC1` (stereo unspecified) it is -2.93%; for `COc1ccc(NC(=O)c2ccc(OC)cc2)cc1` it is -4.41%.
Regarding `Cc1ccc(-n2ncc3c2CC(C)(C)CC3NC(=O)CCc2cnn(C)c2)cc1` (stereo unspecified), the inhibition was 0.66%.
The value for `Cc1cc2nc(SCCN3CCOCC3)[nH]c2cc1C` was 0.27%; that for `Cc1ccc(S(=O)(=O)Cn2nnnc2CN2CCN(Cc3ccc4c(c3)OCO4)CC2)cc1` was 2.26%; that for `Cc1ccc(N2CC(C(=O)NCCS(=O)(=O)N3CCN(c4ccccc4)CC3)CC2=O)cc1` (stereo unspecified) was 3.26%.
For `Cc1ccc(/C=N/NC(=O)CSc2nc3ccccc3o2)cc1`, the inhibition is -1.23%.
The value for `COc1cc(OC)nc(S(C)(=O)=O)n1` was -3.28%.
Turning to `N#C[C@]1(S(=O)(=O)c2ccccc2)C[C@@H]2ON=C(c3cccc(Br)c3)[C@@H]2C1`, the inhibition is 0.44%.
The figure for `CCc1ccc(-c2nc(SCC(=O)NC3CCCC3)n[nH]2)cc1` is -2.19%.
For the molecule `CCOc1ccc(CCNC(=O)COC(=O)CCS(=O)(=O)c2ccc(C)cc2)cc1OCC`, the inhibition was -2.58%.
With `Cc1nc(-c2ccc(F)cc2)c(CC(=O)N2CCN(S(=O)(=O)c3ccc(F)cc3)CC2)s1`, the inhibition was -1.44%.
The value for `COc1ccccc1C(=O)N1C(CC(=O)Nc2ccccc2C)C(=O)NC2CCCCC21` (stereo unspecified) was -8.41%; that for `Cc1ccc(Cn2ccc(NC(=O)C3C4CCC(C4)C3C(=O)O)n2)cc1` (stereo unspecified) was -9.86%; that for `O=C(C[C@H]1C(=O)N(c2ccc(F)c(F)c2)C[C@@H]1Cc1ccccc1)Nc1ccccc1` was 9.92%.
The figure for `C[C@H](C(=O)N(C)c1ccccc1)[C@@H](O)c1ccc2ccccc2c1` is -3.71%; for `CC1(C(=O)NCc2ccccc2)CSCC(=O)N1CCCN1CCOCC1` (stereo unspecified) it is -2.02%; for `Cc1c(C#N)c2ncn(CC#N)c(=O)c2n1-c1ccccc1` it is -2.4%.
The figure for `O=[N+]([O-])c1cc(C(F)(F)F)ccc1NN=C1CCCC1` is 2.81%; for `CC1Oc2ccccc2N(Cc2cccnc2)C1=O` (stereo unspecified) it is -1.95%; for `CCn1c(SCC(C)=O)nc2sc3c(c2c1=O)CCCC3` it is -2%.
Turning to `CNC(=O)c1ccc(NC(=O)c2cccc(C(F)(F)F)c2)cc1`, the inhibition was -1.78%.
The figure for `Cc1cccc(C(=O)NCCCN2CCCC2=O)c1` is 2.72%; for `Cc1ccccc1C(=O)Nc1ccccc1Sc1ccccc1` it is -4.34%; for `O=c1c2ccccc2c(-c2ccccc2)nn1Cc1ccccc1` it is -6.9%.
The figure for `CC(C)Cn1cnc2c1c(=O)n(CC(O)c1ccccc1)c(=O)n2CC(C)C` (stereo unspecified) is -3.57%.
